In the supplement of paper PMC6089552:
The whole screen tested about 3,200 compounds, of which about 300 (9.4%) showed activity. This excerpt belongs to a sample that is enriched for actives.

Tested on: A673/TR/shEF
Assay: cell viability (LOESS-normalised, relative to median of negative controls) (log2 ratio); higher = more viable cells (less compound effect), active = hit call of the paper (over 3 MAD below the median)
Details: treatment time: 72 h
Outline: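 Viability of A673/TR/shEF Ewing sarcoma cells was determined by CellTiter-Glo luminescence. The cells, at 1,500 per well in 384-well plates, were grown with or without doxycycline from 24 h before compound addition to switch on EWS-FLI1 shRNA knockdown, then exposed for three days to library compounds at two or more concentrations or to DMSO controls. Signals were LOESS-corrected plate by plate, normalised to the negative-control median and log2-transformed.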

[1] = 0.25 µM, library screen: screen1, EWS-FLI1 expression: high (no doxycycline)
[2] = 0.25 µM, library screen: screen1, EWS-FLI1 expression: low (doxycycline-induced shRNA knockdown)
[3] = 2.5 µM, library screen: screen1, EWS-FLI1 expression: high (no doxycycline)
[4] = 2.5 µM, library screen: screen1, EWS-FLI1 expression: low (doxycycline-induced shRNA knockdown)
[5] = 0.25 µM, library screen: screen2, EWS-FLI1 expression: high (no doxycycline)
[6] = 0.25 µM, library screen: screen2, EWS-FLI1 expression: low (doxycycline-induced shRNA knockdown)
[7] = 2.5 µM, library screen: screen2, EWS-FLI1 expression: high (no doxycycline)
[8] = 2.5 µM, library screen: screen2, EWS-FLI1 expression: low (doxycycline-induced shRNA knockdown)
[9] = 0.103 µM, library screen: screen3, EWS-FLI1 expression: high (no doxycycline)
[10] = 0.103 µM, library screen: screen3, EWS-FLI1 expression: low (doxycycline-induced shRNA knockdown)
[11] = 0.308 µM, library screen: screen3, EWS-FLI1 expression: high (no doxycycline)
[12] = 0.308 µM, library screen: screen3, EWS-FLI1 expression: low (doxycycline-induced shRNA knockdown)
[13] = 0.926 µM, library screen: screen3, EWS-FLI1 expression: high (no doxycycline)
[14] = 0.926 µM, library screen: screen3, EWS-FLI1 expression: low (doxycycline-induced shRNA knockdown)
[15] = 2.8 µM, library screen: screen3, EWS-FLI1 expression: high (no doxycycline)
[16] = 2.8 µM, library screen: screen3, EWS-FLI1 expression: low (doxycycline-induced shRNA knockdown)
[17] = 8.3 µM, library screen: screen3, EWS-FLI1 expression: high (no doxycycline)
[18] = 8.3 µM, library screen: screen3, EWS-FLI1 expression: low (doxycycline-induced shRNA knockdown)
[19] = 25 µM, library screen: screen3, EWS-FLI1 expression: high (no doxycycline)
[20] = 25 µM, library screen: screen3, EWS-FLI1 expression: low (doxycycline-induced shRNA knockdown)
[21] = 0.025 µM, library screen: screen1, EWS-FLI1 expression: high (no doxycycline)
[22] = 0.025 µM, library screen: screen1, EWS-FLI1 expression: low (doxycycline-induced shRNA knockdown)
[23] = 25 µM, library screen: screen1, EWS-FLI1 expression: high (no doxycycline)
[24] = 25 µM, library screen: screen1, EWS-FLI1 expression: low (doxycycline-induced shRNA knockdown)

Measured: cell viability (log2)

CC(C)CCC[C@@H](C)[C@H]1CC[C@H]2[C@@H]3CC[C@@H]4C[C@H](O)CC[C@]4(C)[C@H]3CC[C@]12C
inactive: [1] 0.108 | [2] 0.0181 | [3] 0.105 | [4] 0.0609

CC1CCC2(OC1)OC1CC3C4CCC5C[C@@H](O)CCC5(C)C4=CCC3(C)C1[C@@H]2C (stereo not given in full)
inactive: [1] 0.0912 | [2] 0.0387 | [3] 0.0505 | [4] 0.0779

CCCCCCCCCCCCCCCC(=O)NCC(COP(=O)([O-])OCC[N+](C)(C)C)OC (stereo not given)
inactive: [5] 0.14 | [6] 0.124 | [7] 0.166 | [8] 0.0176

CCC(=O)c1ccc2c(c1)N(CC(C)N(C)C)c1ccccc1S2 (stereo not given)
inactive: [1] 0.0889 | [2] 0.155 | [3] 0.168 | [4] 0.297

Cn1cnc([N+](=O)[O-])c1Sc1ncnc2nc[nH]c12
active: 25 µM, library screen: screen2, EWS-FLI1 expression: high (no doxycycline) -0.337
inactive: 0.025 µM, library screen: screen2, EWS-FLI1 expression: high (no doxycycline) 0.138 | 0.025 µM, library screen: screen2, EWS-FLI1 expression: low (doxycycline-induced shRNA knockdown) 0.0997 | [1] 0.0615 | [2] 0.0765 | [5] 0.159 | [6] 0.0607 | [3] -0.0254 | [4] 0.161 | [7] -0.0273 | [8] 0.0557 | 25 µM, library screen: screen2, EWS-FLI1 expression: low (doxycycline-induced shRNA knockdown) 0.03

COc1cc(OC)c(C2NC(=S)NC(C)=C2C(=O)Nc2cccc(Cl)c2)cc1OC (stereo not given)
inactive: [1] 0.0501 | [2] 0.0639 | [3] 0.0887 | [4] 0.0905

NS(=O)(=O)c1ccc(-c2ccc(/C=C3/SC(=S)N(C4CCCCC4)C3=O)o2)cc1
inactive: [1] 0.109 | [2] 0.0623 | [3] 0.167 | [4] -0.0331

CC(=O)O[C@H]1C(=O)[C@@]2(C)[C@H]([C@H](OC(=O)c3ccccc3)[C@]3(O)C[C@H](OC(=O)[C@H](O)[C@@H](NC(=O)c4ccccc4)c4ccccc4)C(C)=C1C3(C)C)[C@]1(OC(C)=O)CO[C@@H]1C[C@@H]2O
active: [9] -2.57 | [10] -0.853 | [1] -3.63 | [2] -1.46 | [5] -2.49 | [6] -0.868 | [11] -2.24 | [12] -0.787 | [13] -2.68 | [14] -0.947 | [3] -4.22 | [4] -1.51 | [7] -2.93 | [8] -1 | [15] -2.59 | [16] -1.11 | [17] -2.75 | [18] -1.03 | [19] -2.68 | [20] -1.1

CC(=O)O[C@@]12CO[C@@H]1C[C@H](O)[C@@]1(C)C(=O)[C@H](O)C3=C(C)[C@@H](OC(=O)[C@H](O)[C@@H](NC(=O)OC(C)(C)C)c4ccccc4)C[C@@](O)([C@@H](OC(=O)c4ccccc4)[C@H]21)C3(C)C
active: [9] -2.68 | [10] -0.934 | [11] -2.8 | [12] -1.01 | [13] -2.92 | [14] -1.04 | [15] -2.83 | [16] -1.04 | [17] -2.98 | [18] -1.06 | [19] -2.84 | [20] -1.01

[Na+].[Na+].[Na+].[O]=[V]([O-])([O-])[O-]
inactive: [9] 0.0642 | [10] 0.11 | [11] -0.00412 | [12] 0.0414 | [13] 0.0791 | [14] 0.0822 | [15] 0.0816 | [16] 0.153 | [17] 0.102 | [18] 0.022 | [19] 0.0273 | [20] 0.0301

O=C(Nc1ccncc1)c1cc(-c2ccccc2)nc2ccccc12
inactive: [1] 0.0994 | [2] 0.0756 | [3] 0.0606 | [4] -0.00485

COC(=O)C[C@H]1C(C)(C)C(OC)=C2CC3=C4CC(=O)O[C@@H](c5ccoc5)[C@]4(C)CCC3[C@@]1(C)C2=O (stereo not given in full)
inactive: [1] 0.0817 | [2] 0.1 | [3] 0.101 | [4] 0.109

Nc1ncnc2c1nc(Br)n2C1OC2COP(=O)(O)OC2C1O (stereo not given)
inactive: [5] 0.279 | [6] 0.0361 | [7] 0.103 | [8] 0.0822

CC1=C(/C=C/C(C)=C/C=C/C(C)=C/C=C/C=C(C)/C=C/C=C(C)/C=C/[C@@]23O[C@]2(C)C[C@@H](O)CC3(C)C)C(C)(C)C[C@H](O)C1
inactive: [1] 0.0858 | [2] 0.0984 | [3] 0.143 | [4] 0.132

COc1ccc2c(c1)[C@@]1(C)CCC(=O)C[C@@H]1CC2
inactive: [1] 0.0574 | [2] 0.0238 | [3] 0.0895 | [4] 0.0859

CC(C)c1ccc2c(c1)CCC1C(C)(CN)CCCC21C (stereo not given)
inactive: [1] 0.0133 | [2] -0.0819 | [3] 0.122 | [4] 0.00337

Fc1cccc(CN(C2=NCCN2)c2c(Cl)cccc2Cl)c1
inactive: [5] 0.243 | [6] 0.118 | [7] 0.138 | [8] 0.0968

CC(=O)/C=C/C1C(C)(O)CCC2C(C)(C)CCCC21C (stereo not given)
inactive: [1] 0.0886 | [2] 0.136 | [3] 0.148 | [4] 0.139

COc1cccc(C(=O)NCCN2CCN(c3ccc(Cl)cc3)CC2)c1
inactive: [5] 0.184 | [6] 0.2 | [7] 0.0849 | [8] 0.0867

Cc1nc(Nc2ncc(C(=O)Nc3c(C)cccc3Cl)s2)cc(N2CCN(CCO)CC2)n1
active: [13] -0.395 | [14] -0.907 | [15] -0.393 | [16] -1.27 | [17] -0.457 | [18] -1.34 | [19] -0.706 | [20] -1.33
inactive: [9] -0.00181 | [10] -0.0394 | [11] -0.125 | [12] -0.364

O=C(O)c1cn(-c2ccccc2)nc1-c1ccc(F)cc1
inactive: [1] 0.0839 | [2] -0.00121 | [3] 0.0458 | [4] -0.135

O=S(=O)(NCCNC/C=C/c1ccc(Br)cc1)c1cccc2cnccc12
inactive: [21] 0.026 | [22] 0.000211 | [1] 0.096 | [2] 0.0474 | [5] 0.108 | [6] 0.000615 | [3] 0.0846 | [4] -0.0121 | [7] 0.194 | [8] 0.0705 | [23] 0.00409 | [24] 0.217

NCCNS(=O)(=O)c1cccc2cnccc12
inactive: [21] 0.261 | [22] -0.0195 | [1] 0.263 | [2] -0.0436 | [5] 0.125 | [6] 0.144 | [4] 0.0153 | [7] 0.077 | [8] 0.0865 | [23] -0.0355 | [24] 0.14
active: [3] -0.101

CNCCNS(=O)(=O)c1cccc2cnccc12
inactive: [21] 0.0336 | [22] 0.0964 | [1] 0.0201 | [2] 0.0846 | [5] 0.191 | [6] 0.0995 | [3] -0.0144 | [4] 0.076 | [7] 0.114 | [8] 0.037 | [23] -0.0615 | [24] -0.521

NC(N)=NCCNS(=O)(=O)c1cccc2cnccc12
active: [3] -0.325 | [23] -0.105
inactive: [21] 0.216 | [22] 0.0306 | [1] 0.259 | [2] 0.000334 | [5] 0.159 | [6] 0.0697 | [4] 0.117 | [7] 0.11 | [8] 0.0282 | [24] 0.0777
